Compound activity (PubChem BioAssay)
IDE exosite FP: displaces the probe from the exo-site of human IDE; P14735; purified IDE, FL-6b probe fluorescence polarization; hits give low values; z-score at 20 µM; 6.3% of 17,000 active; AID 1259349;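 active means z-score of -3 or lower, meaning strong loss of probe binding signal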;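 further: His-tagged human IDE residues 42-1019 made in E. coli with 30 nM FL-6b probe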
Target sequence (P14735 42-1019 limits assumed): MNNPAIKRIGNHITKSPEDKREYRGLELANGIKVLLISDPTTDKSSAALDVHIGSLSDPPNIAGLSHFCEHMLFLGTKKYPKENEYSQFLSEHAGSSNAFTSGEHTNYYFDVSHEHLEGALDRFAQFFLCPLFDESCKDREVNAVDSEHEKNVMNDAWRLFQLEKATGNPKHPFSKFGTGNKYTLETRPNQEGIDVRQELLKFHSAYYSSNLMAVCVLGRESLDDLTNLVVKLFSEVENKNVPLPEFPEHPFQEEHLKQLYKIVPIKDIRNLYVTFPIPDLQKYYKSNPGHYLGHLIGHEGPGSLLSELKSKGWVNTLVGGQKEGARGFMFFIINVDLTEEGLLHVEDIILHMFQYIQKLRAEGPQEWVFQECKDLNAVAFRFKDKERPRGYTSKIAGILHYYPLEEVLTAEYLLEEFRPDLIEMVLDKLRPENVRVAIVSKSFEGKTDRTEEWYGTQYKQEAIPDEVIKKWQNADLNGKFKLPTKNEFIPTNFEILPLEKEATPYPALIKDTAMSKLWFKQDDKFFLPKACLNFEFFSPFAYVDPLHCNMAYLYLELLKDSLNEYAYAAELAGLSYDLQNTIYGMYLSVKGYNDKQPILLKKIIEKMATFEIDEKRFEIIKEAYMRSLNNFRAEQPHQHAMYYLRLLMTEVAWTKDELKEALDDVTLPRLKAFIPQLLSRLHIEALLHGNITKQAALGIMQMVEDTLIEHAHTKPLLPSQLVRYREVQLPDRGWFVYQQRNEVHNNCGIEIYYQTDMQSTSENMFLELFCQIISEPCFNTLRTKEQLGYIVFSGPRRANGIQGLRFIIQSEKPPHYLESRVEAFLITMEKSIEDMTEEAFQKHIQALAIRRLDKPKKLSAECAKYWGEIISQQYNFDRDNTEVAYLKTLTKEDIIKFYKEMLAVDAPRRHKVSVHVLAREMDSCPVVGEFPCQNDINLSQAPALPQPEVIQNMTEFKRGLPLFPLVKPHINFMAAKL
Starred values were filed as active, the others as inactive; ! = not confirmed by another sample. The entries come from a sample that favours hits as a whole.

SMILES | IDE exosite FP
CN1C[C@H]2[C@@H](c3ccccc31)[C@@H](CO)N2C(=O)c1cccnc1 | 2.3
C[C@@H]1CN([C@@H](C)CO)C(=O)c2ccccc2-c2ccccc2CO[C@@H]1CN(C)C(=O)[C@H](Cc1ccccc1)N(C)C | 0.73
CCS(=O)(=O)N1CC2(C1)[C@H](c1ccccc1)[C@H](CO)N2C(=O)c1ccccc1 | 1.1
O=C(Nc1cc(F)ccc1F)N1CC(=O)N2[C@H](C1)[C@@H](c1ccc(-c3cccnc3)cc1)[C@@H]2CO | -8.2*
OC[C@H]1[C@@H](c2ccc(C#Cc3ccccc3F)cc2)[C@@H]2CN(CC3CCOCC3)CCCCN12 | -2.9
OC[C@@H]1[C@H](c2ccc(-c3ccc(F)cc3)cc2)[C@@H]2CN(CCC(F)(F)F)CCCCN12 | 0.33
CN(C)CC#Cc1ccc([C@H]2[C@H]3CN(C(=O)C4CCC4)CCCCN3[C@H]2CO)cc1 | 2.3
O=C(Nc1ccc(F)cc1)N1C[C@@H]2[C@H](c3ccccc31)[C@H](CO)N2C(=O)c1ccncc1 | 2.4
CC(C)NC(=O)N1CCCCN2[C@H](C1)[C@@H](c1ccc(C#C[C@H](C)O)cc1)[C@@H]2CO | 0.79
Cc1cccc(-c2ccc(C3[C@@H]4CN(C(=O)C5CCCCC5)C[C@H]3N4)cc2)c1 (stereo not given in full) | -5.4*!
Cn1cnc(S(=O)(=O)N2CCCCN3[C@H](C2)[C@@H](c2ccc(-c4ccccc4F)cc2)[C@@H]3CO)c1 | -0.2
OC[C@@H]1[C@H](c2ccc(C#Cc3ccccc3)cc2)[C@@H]2CN(CC3CCOCC3)CCCCN12 | -3.9*
O=C(C1CCOCC1)N1CC(=O)N2[C@@H](CO)[C@H](c3ccc(Br)cc3)[C@@H]2C1 | 4.2
O=C1CN(S(=O)(=O)Cc2ccccc2)C[C@@H]2[C@H](c3ccc(C#Cc4ccccc4)cc3)[C@H](CO)N12 | -3.5*
N#C[C@@H]1[C@H](c2ccccc2-c2ccccc2)[C@H](CO)N1C(=O)Cc1ccncc1 | 0.41
CCC(=O)N1CCCCN2[C@H](CO)[C@@H](c3ccc(C#CCOC)cc3)[C@H]2C1 | 2.8
O=C(C[C@@H]1C=C[C@@H](NC(=O)Nc2ccccc2F)[C@H](CO)O1)NCc1ccc(-c2ccccc2)cc1 | -0.93
COc1ccc(C#Cc2ccc([C@H]3[C@H](CO)N4C(=O)CN(C(=O)NC(C)C)C[C@@H]34)cc2)cc1 | -1.2
CCC(=O)N(C)C[C@@H]1[C@H](c2ccc(-c3ccccc3F)cc2)[C@H](CO)N1C(C)=O | 1.4
O=C(c1cccnc1)N1CC(=O)N2[C@@H](CO)[C@@H](c3ccc(/C=C/c4ccccc4)cc3)[C@@H]2C1 | -8.6*
O=C(CN1CCOCC1)N1CC(=O)N2[C@H](CO)[C@@H](c3ccc(-c4ccccc4)cc3)[C@H]2C1 | 3.1
CN(C)CC(=O)N1[C@H](CO)[C@@H](c2ccccc2)C12CN(CCC(F)(F)F)C2 | -0.3
COc1ccc(NC(=O)N2CC(=O)N3[C@@H](CO)[C@H](c4ccc(/C=C/c5ccccc5)cc4)[C@@H]3C2)cc1 | 2.6
CO[C@@H]1CC[C@@H]2CCOc3ccc(C#N)cc3C(=O)N(C)C[C@H](c3ccccc3)CC(=O)N(C)C[C@@H]1O2 | -0.25
COCC#Cc1ccc([C@@H]2[C@H](CO)N3CCCCN(C(=O)COC)C[C@@H]23)cc1 | 1.8
SMILES | IDE exosite FP
CS(=O)(=O)N1CCCCN2[C@H](CO)[C@H](c3ccc(C4=CCCC4)cc3)[C@@H]2C1 | 2.1
CCCC#Cc1ccc([C@@H]2[C@H](CO)N3C(=O)CN(C(=O)Nc4ccc(F)cc4)C[C@@H]23)cc1 | 3.4
CN(C)C(=O)c1cccc(-c2ccc([C@@H]3[C@@H](CO)N4C(=O)CN(C(=O)Cc5ccccc5)C[C@H]34)cc2)c1 | 5.1
COc1ccccc1NC(=O)N1CC(=O)N2[C@H](CO)[C@@H](c3ccc(C#CCC(C)C)cc3)[C@H]2C1 | 0.81
O=C(Cc1ccccc1)N1CC(=O)N2[C@H](C1)[C@H](c1ccc(-c3cccc(F)c3)cc1)[C@@H]2CO | 2.6
COc1cccc(-c2ccc([C@@H]3[C@H]4CN(C(=O)C5CC5)CC(=O)N4[C@H]3CO)cc2)c1 | -11*
COc1ccccc1NC(=O)N1CC(=O)N2[C@H](CO)[C@H](c3ccc(-c4ccc(F)cc4)cc3)[C@@H]2C1 | 0.041
O=C1CN(S(=O)(=O)Cc2ccccc2)C[C@H]2[C@H](c3ccc(C#Cc4ccccc4)cc3)[C@@H](CO)N12 | 0.58
CN(C)C(=O)c1cccc(-c2ccc([C@@H]3[C@@H](CO)N4C(=O)CN(C(=O)C5CCCCC5)C[C@H]34)cc2)c1 | 3.2
CCN1CC(=O)N2[C@H](CO)[C@@H](c3ccc(Br)cc3)[C@@H]2C1 | 0.33
CN1CCCCN2[C@@H](CO)[C@@H](c3ccc(/C=C/c4ccccc4)cc3)[C@@H]2C1 | -6.8*
CN(C)CC(=O)N1CC(=O)N2[C@H](CO)[C@@H](c3ccc(-c4ccc(C(=O)N(C)C)cc4)cc3)[C@H]2C1 | 0.045
CCNC[C@H]1[C@H](c2ccc(C3=CCCCC3)cc2)[C@@H](CO)N1C(=O)NC(C)C | 3.7
O=C1CN(S(=O)(=O)c2ccccc2)C[C@H]2[C@H](c3ccc(C#Cc4ccccc4)cc3)[C@@H](CO)N12 | 1.3
O=C(c1cccc(F)c1)N1CC(=O)N2[C@H](CO)[C@H](c3ccc(C#Cc4ccc(F)cc4)cc3)[C@H]2C1 | 3.9
Cc1cccc(-c2ccc([C@@H]3[C@@H](CO)N4CCCCN(C(=O)c5ccncc5)C[C@H]34)cc2)c1 | -3.1*
Cn1cnc(S(=O)(=O)N2CCCCN3[C@H](CO)[C@H](c4ccc(-c5ccc(F)cc5)cc4)[C@H]3C2)c1 | 1
C/C=C/c1ccc([C@H]2[C@@H](CO)N(C(=O)c3cnccn3)C23CN(C(=O)C2CCC2)C3)cc1 | -0.5
COc1ccccc1C#Cc1ccc([C@@H]2[C@@H](C#N)N(C(=O)C3CC3)[C@@H]2CO)cc1 | -6.4*
O=C(C1CCC1)N1C[C@@H]2[C@H](c3ccccc31)[C@H](CO)N2C(=O)Nc1cccc(F)c1 | 0.11
COCC(=O)N1CCCCN2[C@H](C1)[C@@H](c1ccc(C#Cc3cccnc3)cc1)[C@@H]2CO | -0.14
C[C@@H]1CCCCO[C@H](CN(C)C(=O)C2CCCCC2)[C@H](C)CN([C@@H](C)CO)C(=O)c2cc(NS(=O)(=O)c3ccccc3)ccc2O1 | 1.5
O=C(Cc1ccccc1)N1CC(=O)N2[C@H](CO)[C@@H](c3ccc(C#CCc4ccccc4)cc3)[C@H]2C1 | 2.1
COCC#Cc1ccc([C@H]2[C@@H](CO)N3CCCCN(Cc4cncnc4)C[C@@H]23)cc1 | 1.7
CC(C)C(=O)Nc1ccc2c(c1)C(=O)N(C)[C@H]1CC[C@@H](CC(=O)NCCc3ccccc3)O[C@H]1CO2 | -0.18
SMILES | IDE exosite FP
O=C(c1cccnc1)N1CC(=O)N2[C@H](C1)[C@@H](c1ccc(C#CCC3CCCC3)cc1)[C@@H]2CO | 4.9
CCN(C[C@@H]1N[C@@H](CO)[C@H]1c1ccc(-c2cccc(F)c2)cc1)C(=O)COC | 2.6
COc1ccc(C#Cc2ccc3c(c2)[C@H]2[C@H](CCN2S(=O)(=O)c2ccccc2C)[C@H](CO)N3C)cc1 | 0.14
CCCC#Cc1ccc([C@H]2[C@@H](CO)N(C(C)=O)[C@H]2CN(C)C(=O)C2CC2)cc1 | -1.3
OC[C@H]1[C@H](c2ccc(C#Cc3ccccc3F)cc2)[C@@H]2CN(CC3CCOCC3)CCCCN12 | 0.24
CN(C)C(=O)c1cccc(-c2ccc([C@@H]3[C@H](C#N)N(C(=O)C4CC4)[C@H]3CO)cc2)c1 | 3.5
CCCNC(=O)N1[C@@H]2CNC[C@H]1C2c1ccc(/C=C/c2ccccc2)cc1 (stereo not given in full) | -7.5*
COCC#Cc1ccc([C@@H]2[C@H](CO)N3C(=O)CN(C(=O)Nc4cc(F)ccc4F)C[C@@H]23)cc1 | 1.9
CO[C@H]1CN(C)C(=O)c2cc(NC(=O)C3CCCCC3)ccc2OC[C@@H](C)N(C(=O)c2ccccc2)C[C@@H]1C | 0.27
Cc1ccccc1S(=O)(=O)N1CCCCN2[C@@H](CO)[C@@H](c3ccc(-c4cccnc4)cc3)[C@@H]2C1 | -14*
